Shown are actives, neighbours in structure and some others; about 12% of the full set was active somewhere.
PLK1 PBD block = qHTS for Inhibitors of PLK1-PDB (polo-like kinase 1 - polo-box domain): Primary Screen. Plk1 PBD binding of FITC phosphopeptide, fluorescence polarization. Potency, µM, without a hit: max response, negative = inhibition, hits mostly inhibitors. Serine/threonine-protein kinase PLK1 (Homo sapiens), P53350. 360,000 tested, 2.8% active; further: series mostly up to about 57 µM; nearly all actives have a fitted effect of over 65% in size
ALDH1A1 block = qHTS Assay for Inhibitors of Aldehyde Dehydrogenase 1 (ALDH1A1); Aldehyde dehydrogenase 1A1 (Homo sapiens), P00352; Purified ALDH1A1, NADH fluorescence, propionaldehyde substrate; Potency, µM (titrated, usually from 75.3 µM), for the others: at the top dose activity, negative = inhibition, actives largely listed as inhibitors; 220,000 tested, 7.3% active; AID 1030, 2008; active means well fitted inhibition curve with a large enough effect, not every such curve was filed as active; inconclusive means small, poorly fitted or top-dose-only effect, or another doubt; inactive means no such curve, though single readings can be large or run the other way;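 further: plate controls were no enzyme wells and a reference inhibitor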
Target sequence (P00352 whole entry, looked up): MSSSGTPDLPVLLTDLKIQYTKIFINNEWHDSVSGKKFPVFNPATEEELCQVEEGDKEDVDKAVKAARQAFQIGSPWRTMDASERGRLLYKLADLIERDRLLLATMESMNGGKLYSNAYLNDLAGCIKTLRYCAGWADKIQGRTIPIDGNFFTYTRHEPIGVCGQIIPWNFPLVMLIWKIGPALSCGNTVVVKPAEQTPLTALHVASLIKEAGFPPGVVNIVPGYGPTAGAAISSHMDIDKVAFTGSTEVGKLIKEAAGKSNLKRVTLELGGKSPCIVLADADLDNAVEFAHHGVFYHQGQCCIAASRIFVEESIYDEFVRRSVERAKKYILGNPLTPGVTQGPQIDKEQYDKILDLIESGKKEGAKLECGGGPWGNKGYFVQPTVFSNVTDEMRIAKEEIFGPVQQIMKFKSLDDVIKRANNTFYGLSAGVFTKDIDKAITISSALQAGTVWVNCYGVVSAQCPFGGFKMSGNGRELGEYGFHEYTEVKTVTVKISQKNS
VP16 counter = VP16 counterscreen qHTS for inhibitors of ROR gamma transcriptional activity; Potency, µM (titrated, usually from 53.6 µM), for the others: at the top dose activity, negative = inhibition, most hits filed as inhibitors; Drosophila S2 Gal4-VP16 UAS-luciferase, luminescence, 20 h; 310,000 tested, 3.5% active;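 further: Gal4-VP16 expression switched on by copper sulfate through the metallothionein promoter; nearly all actives have a fitted effect of over 50% in size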
RORg inh = qHTS for inhibitors of ROR gamma transcriptional activity; Drosophila S2 Gal4-RORgamma UAS-luciferase reporter, 20 h; Potency, µM (series often up to 53.6 µM), inactives show at the top dose activity change, negative = inhibition, actives largely listed as inhibitors; 310,000 tested, 5.4% active; AID 2551, 2010; further: nearly all actives have a fitted effect of over 60% in size
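Stably transfected Drosophila Schneider cells are the test system, with ROR gamma fused to Gal4 and luciferase under UAS control; luminescence is read after 20 hr of 700 uM copper sulfate induction at ambient temperature.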
Sfp inh = qHTS Assay for Inhibitors of Bacillus subtilis Sfp phosphopantetheinyl transferase (PPTase) | AID 1490, 2009 | Potency, µM, for inactives: largest response in the series, negative = inhibition, usual class: inhibitors | 310,000 tested, 3.5% active | Biochemical Sfp PPTase activity, qHTS | 4'-phosphopantetheinyl transferase ffp (Bacillus subtilis), Q9F4F7;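 further: the enzyme is Sfp with the accession as filed and its product quenches rhodamine fluorescence; 0% = enzyme reaction without inhibitor and -100% = no enzyme wells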
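Step 1, compound plus 15 nM Sfp-PPTase, 15 min, room temperature. Step 2, add rhodamine-CoA (5 uM) and BHQ-2-YbbR (12.5 uM). Step 3, read 525/598 nm fluorescence at 0 and 30 min.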
An asterisk follows results filed as active; ? = inconclusive; . = no result given; [ ] = dose if it differs, or a comment. Unless noted, the call rests on the fitted dose curve; in most records, active means well fitted curve in the direction sought with a large enough effect; inconclusive means small, poorly fitted or top-dose-only effect, or another doubt; inactive means no such curve, though single readings can be large; an effect the other way counts as inactive or inconclusive. Unless noted, on the % scale 0 is the no-effect control and ±100 the full control effect; potency means the concentration at half of the fitted maximal effect.

SMILES | PLK1 PBD block | ALDH1A1 block | VP16 counter | RORg inh | Sfp inh
Clc1ccc(CSc2nnc(-c3cccnc3)n2Cc2ccco2)c(Cl)c1 | -27.1% | 4.47µM* | 8.6% | 28.5% | 35.5µM*
COc1ccc(C=NNC(=S)NC23CC4CC(CC(C4)C2)C3)cc1OC | 7.3% | . | . | . | .
S=C(NN=C1CCCCCC1)Nc1ccc(Cl)cc1 | -7.1% | ? | ? | ? | -5.3%
Cn1c(N)nc2ccccc2c1=O | 1.3% | . | -0.2% | 21.6% | 14.4%
Cn1c(OCC2CCCO2)nc2cc(-c3ccccc3)sc2c1=O (stereo unspecified) | -10.8% | . | . | . | .
O=C(Nc1ccc(Cl)c(S(=O)(=O)N2CCOCC2)c1)c1ccncc1 | -14.9% | . | . | . | .
CCOC(=O)c1c(C)[nH]c(N=Nc2ccccc2C)c1C | -7.2% | -0.8% | ? | 3.98µM* | 3.7%
CNc1nc(Sc2ccccc2)cc(C(F)(F)F)n1 | -15.3% | 35.5µM* | -1.1% | 1.3% | 11.0%
COc1ccccc1CCNC(=O)C(=O)NCC1OCCN1S(=O)(=O)c1ccc2c(c1)OCCO2 (stereo unspecified) | -4.4% | . | ? | -27.3% | -0.9%
C=CCNC(=S)N/N=C/c1ccc(-c2ccc(Br)cc2)o1 | -3.8% | -13.2% | 0.398µM* | 0.355µM* | 5.3%
O=C(C=C=Nc1ccccc1)C(=O)N=C=Cc1ccccc1 | -2.5% | 3.6% | 7.08µM* | 3.98µM* | -0.6%
COc1ccc(Cn2ccnc2SCC(=O)Nc2ccc(F)cc2F)cc1 | 5.2% | . | . | . | .
CCCCC(=O)N1C/C=C\C(c2ccc(OC)cc2)N(Cc2ccc(F)cc2)C(=O)C1C (stereo unspecified) | . | . | -4.2% | 42.3% | 11.6%
N#Cc1ccc(CN2CCC3(CC2)CCN(C(=O)c2ccncc2)CC3)cc1 | . | -1.1% | 0.2% | -18.3% | 40.1%
CCCCn1c(SCC(=O)NC(C)CC)nc2ccc(N3CCOCC3)cc2c1=O (stereo unspecified) | -2.0% | ? | 20µM* | 1.26µM* | 56.2µM*
Cc1ccccc1N=Cc1cccc(O)c1O | -17.8% | 5.01µM* | -6.2% | -30.1% | ?
O=S1(=O)CC(N2CCSCC2)CN1Cc1cn(Cc2cccc(C(F)(F)F)c2)nn1 (stereo unspecified) | 5.3% | . | . | . | .
O=C(CCC(=O)OCC(=O)c1ccc(-c2ccccc2)cc1)Nc1cccc2cccnc12 | -3.3% | 3.8% | 3.98µM* | 1.58µM* | -6.3%
Cc1cc(C)c(S(=O)(=O)OC[C@H]2C=CC[C@@H](CCC[C@H]3O[C@H](C(=O)OC(C)C)CC[C@@H]3C)O2)c(C)c1 | . | -14.0% | 1.4% | -1.2% | -8.3%
O=[N+]([O-])c1cc(S(=O)(=O)Nc2ccccc2)ccc1Nc1ccccc1 | 2.2% | . | . | . | .
S=C(Nc1ccc(Br)cc1Cl)N1CCCC1 | -0.1% | . | 15.0% | ? | 10.3%
O=C(Cc1ccc(F)cc1)NCCS(=O)(=O)N1CCN(c2cccc(Cl)c2)CC1 | -22.7% | . | . | . | .
COC(=O)c1sc(S(=O)(=O)NCc2cccs2)c(C(=O)OC)c1C | -2.9% | 14.1µM* | ? | -23.2% | 19.8%
O=C(NCCCCc1ccccc1)c1cccc(NC(=O)C2CC2)c1 | 18.9µM* | . | . | . | .
COC(=O)c1ccccc1NC(=O)CN1C(=O)C2CCCN2c2ncc(Cl)cc21 (stereo unspecified) | . | ? | -12.3% | 38.5% | -27.1%
SMILES | PLK1 PBD block | ALDH1A1 block | VP16 counter | RORg inh | Sfp inh
Cc1cccc(C(=O)n2c(=S)nc3cc(C)ccn32)c1 | 21.2µM* | ? | ? | ? | 8.91µM*
COc1ccc(/C=N/NC(=O)CCn2cnc3ccccc32)cc1 | 5.9% | . | ? | 12.6µM* | 16.5%
CCc1nc2ccc(C(=O)NCc3ccc(OC)cc3)cn2c1N(C)CCC(C)C | 6.1% | . | . | . | .
CCOC(=O)c1c(NC(=O)CSc2nc3ccccc3o2)sc(C(C)=O)c1C | 12.5% | 2.6% | ? | 12.6µM* | -4.7%
CC1(C(=O)Nc2ccc(Cl)c(Cl)c2)CCN1C(=O)C1CCCCC1 (stereo unspecified) | -10.0% | . | . | . | .
CC1CC(C)CN(C(C(=O)NC2CCCCC2)c2cc3ccccc3o2)C1 (stereo unspecified) | -22.5% | . | . | . | .
Cc1ccc(/C=N/n2c(-c3cccc(Cl)c3)n[nH]c2=S)o1 | ? | . | ? | 5.01µM* | -7.9%
COCCn1c(COc2cccc(OC)c2)nnc1SCC(=O)NC1CCCC1 | -5.5% | . | -8.7% | 0.2% | 16.2%
O=C(CCN1C(=O)/C(=C\C=C\c2ccccc2)SC1=S)Nc1cccc(C(=O)O)c1 | 26.7µM* | . | ? | -21.5% | -28.3%
CC[C@](N)(C(=O)O)C(C)C | . | -3.8%[13.5 µM] | . | . | .
CCOC(=O)[C@]12CCCC=C1N(CCc1ccc(OC)c(OC)c1)C(=O)[C@H](CC(=O)N1CCCC1)C2 | -2.1% | . | . | . | .
N#CC1=C(N)OC(c2ccccc2)=C(C#N)C1c1ccc2c(c1)OCO2 (stereo unspecified) | 11.9µM* | 1µM* | 1.3% | 19.8% | 10.9%
CCN(CC)c1ccc(/C=N\NC(N)=O)cc1 | -11.1% | ? | 8.0% | ? | -7.6%
O=C(CCNc1ccc(F)cc1)c1cc2ccccc2o1 | -15.2% | 0.1µM* | -9.8% | ? | -5.8%
CCc1ccccc1NC(=S)/N=C(\N)Nc1nc(C)c2cc(C)ccc2n1 | -19.5% | 11.8% | 3.16µM* | 2.82µM* | -10.6%
COc1cccc(Cn2c(=S)[nH]c3ccc(N4CCOCC4)cc3c2=O)c1 | -3.3% | ? | 6.31µM* | 2.82µM* | -17.2%
COCCCNc1oc(-c2ccccc2F)nc1C#N | 23.8µM* | ? | 8.0% | 17.7% | 4.9%
NC1=NC[C@@H](Cc2ccc(O)cc2)N1CCc1cccc2ccccc12 | 3.5% | . | -9.6% | -6.8% | 89.1µM*
CC1(C(=O)NS(=O)(=O)C2CC2)CCCN(C(=O)c2c(F)cccc2F)C1 (stereo unspecified) | -0.1% | . | . | . | .

Assay outcomes deposited in PubChem BioAssay by National Center for Advancing Translational Sciences (NCATS).
